Reference: the supplement of paper PMC10503962

Each compound was assayed on Trichuris muris adult worms (assay: mean motility score (Paragon pixel variance) of adult worms (arbitrary units); higher = more motile worms, i.e. less anthelmintic effect; extreme values may be limits of the assay). Conditions: 100 µM; 24 h.
Procedure: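 Primary ex vivo screen of 409 approved drugs against adult Trichuris muris worms: one worm per well in RPMI-1640 with penicillin/streptomycin, 100 µM drug in 1% DMSO, 37 °C, 5% CO2 for 24 h. Motility was recorded with INVAPP (200-frame movies) and scored with the Paragon pixel-variance algorithm. Values are means of triplicate wells run on three occasions; levamisole was the positive control and DMSO the negative control.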

Row | SMILES | mean motility score
1 | O=C1c2ccccc2C(=O)C1c1ccccc1 [phenindione] | 4420
2 | C#Cc1cccc(Nc2ncnc3cc(OCCOC)c(OCCOC)cc23)c1 [erlotinib] | 1720
3 | CCCN(CCc1cccs1)[C@H]1CCc2c(O)cccc2C1 [rotigotine] | 3100
4 | CC(C)(C(=O)c1cccnc1)c1cccnc1 [metyrapone] | 3950
5 | CN(C)C(=O)C(CCN1CCC(O)(c2ccc(Cl)cc2)CC1)(c1ccccc1)c1ccccc1 [loperamide] | 0
6 | C[C@H](O)C(=O)Nc1c(I)c(C(=O)NC(CO)CO)c(I)c(C(=O)NC(CO)CO)c1I [iopamidol] | 2190
7 | COc1ccc2cc(CCC(C)=O)ccc2c1 [nabumetone] | 2720
8 | Cc1cc2c(s1)Nc1ccccc1N=C2N1CCN(C)CC1 [olanzapine] | 454
9 | CCn1cc(C(=O)O)c(=O)c2cc(F)c(N3CCNC(C)C3)c(F)c21 (stereo not given) [lomefloxacin] | 3840
10 | Oc1ccc(O)cc1 [hydroquinone] | 4230
11 | Nc1nc(O)c2ncn(COC(CO)CO)c2n1 [ganciclovir] | 2950
12 | CC(C)(C)c1nc(-c2cccc(NS(=O)(=O)c3c(F)cccc3F)c2F)c(-c2ccnc(N)n2)s1 [dabrafenib] | 6
13 | CCN(CC)CCOc1ccc2nc(N(C)C)sc2c1.Cl.Cl [diamthazole dihydrochloride] | 4190
14 | NCCS(=O)(=O)O [taurine] | 1780
15 | CC1CCc2c(N3CCC(O)CC3)c(F)cc3c(=O)c(C(=O)O)cn1c23 (stereo not given) [nadifloxacin] | 2660
16 | Cc1ccc(O)c(-n2nc3ccccc3n2)c1 [drometrizole] | 2400
17 | COc1cc2nccc(Oc3ccc(NC(=O)C4(C(=O)Nc5ccc(F)cc5)CC4)cc3)c2cc1OC [cabozantinib] | 3950
18 | CC[N+](CC)(CCNC(=O)C(=O)NCC[N+](CC)(CC)Cc1ccccc1Cl)Cc1ccccc1Cl [ambenonium] | 3180
19 | CC(c1cc2ccccc2s1)N(O)C(N)=O (stereo not given) [zileuton] | 3310
20 | CN1CCc2cccc3c2[C@H]1Cc1ccc(O)c(O)c1-3 [apomorphine] | 2320

Row | SMILES | mean motility score
21 | COc1ccc([C@@H]2Sc3ccccc3N(CCN(C)C)C(=O)[C@@H]2OC(C)=O)cc1 [diltiazem] | 2070
22 | CCCc1cc(O)nc(S)n1 [propylthiouracil] | 3720
23 | NS(=O)(=O)c1cc(Cl)c(Cl)c(S(N)(=O)=O)c1 [dichlorphenamide] | 752
24 | CO/N=C(\C(=O)N[C@@H]1C(=O)N2C(C(=O)[O-])=C(COC(N)=O)CS[C@H]12)c1ccco1.[Na+] [cefuroxime sodium] | 2610
25 | CO[C@H]1/C=C/O[C@@]2(C)Oc3c(C)c(O)c4c(O)c(c(/C=N/N5CCN(C)CC5)c(O)c4c3C2=O)NC(=O)/C(C)=C\C=C\[C@H](C)[C@H](O)[C@@H](C)[C@@H](O)[C@@H](C)[C@H](OC(C)=O)[C@@H]1C [rifampicin] | 1330
26 | CC(C)(Oc1ccc(C2CC2(Cl)Cl)cc1)C(=O)O (stereo not given) [ciprofibrate] | 2070
27 | O=C1CCc2ccc(OCCCCN3CCN(c4cccc(Cl)c4Cl)CC3)cc2N1 [aripiprazole] | 3030
28 | Cl.Nc1c2c(nc3ccccc13)CCCC2 [tacrine hydrochloride] | 2770
29 | CCCCC1=NC2(CCCC2)C(=O)N1Cc1ccc(-c2ccccc2-c2nn[nH]n2)cc1 [irbesartan] | 2360
30 | CC(C)(C)NC(=O)[C@H]1CC[C@H]2[C@@H]3CC[C@H]4NC(=O)C=C[C@]4(C)[C@H]3CC[C@]12C [finasteride] | 2080
31 | COc1cc2nc(N3CCN(C(=O)C4CCCO4)CC3)nc(N)c2cc1OC.Cl (stereo not given) [terazosin hydrochloride] | 2970
32 | CN1CCN(CCCN2c3ccccc3Sc3ccc(C(F)(F)F)cc32)CC1.Cl.Cl [trifluoperazine dihydrochloride] | 0
33 | CCCCNc1cc(C(=O)O)cc(S(N)(=O)=O)c1Oc1ccccc1 [bumetanide] | 4880
34 | COC1=C(OC)C(=O)C(CCCCCCCCCCO)=C(C)C1=O [idebenone] | 1370
35 | CN(C)[C@@H]1C(O)=C(C(N)=O)C(=O)[C@@]2(O)C(O)=C3C(=O)c4c(O)cccc4[C@@](C)(O)[C@H]3[C@H](O)[C@@H]12 [oxytetracycline] | 2120
36 | CCCNCC(O)COc1ccccc1C(=O)CCc1ccccc1 (stereo not given) [propafenone] | 1050
37 | CCc1nc(N)nc(N)c1-c1ccc(Cl)cc1 [pyrimethamine] | 2930
38 | NC(N)=O [urea] | 4760
39 | Cl.Fc1ccc([C@@H]2CCNC[C@H]2COc2ccc3c(c2)OCO3)cc1 [paroxetine hydrochloride] | 1300
40 | Nc1ccccc1NC(=O)c1ccc(CNC(=O)OCc2cccnc2)cc1 [entinostat] | 2720
